Source: ChEMBL document CHEMBL3988442, “University of Dundee, Small-Polar-MMV Screening Library” (2021)
Hit rate of the full screen: of about 48,000 compounds, about 13,000 (27%) showed an effect of 50% or more. The list shows a part of the results.

Each compound was assayed on Wolbachia pipientis (assay: Anti-Wolbachia Cell-Based Screen). Details: 5 µM.
Format: functional
Parameters: scale not given: in the data most compounds retested in dose-response had high values

Structure (SMILES)	Percent Effect
COCCN1CCN(C(=O)N2CCCC2)Cc2ccc(C)nc21.O=C(O)C(F)(F)F	6.866%
NC(=O)CCN1C(=O)CC(Cc2ccc(F)cc2)C1=O (stereo unspecified)	3.459%
CCNc1cc2c(nn1)CCN(C(=O)C(C)c1c(C)noc1C)C2 (stereo unspecified)	124.9%
COCC(=O)N1CCN(c2ncnc3cccc(F)c23)CC1	0.7263%
CCc1nc(CN2CCCN(c3nccs3)CC2)no1	1.816%
CN1CC(=O)N(C2CCNC2)Cc2c(NC3CCCC3)ncnc21 (stereo unspecified)	104.3%
Cc1cc(NC(=O)NCC(C(C)C)N2CCOCC2)n(C)n1 (stereo unspecified)	115.8%
CCN(CC1CCOC1)C(=O)Nc1ccc(N2CCCC2)nc1 (stereo unspecified)	-5.429%
O=C(Nc1ccnc(OC2CCOC2)c1)c1ccc(F)cc1Cl (stereo unspecified)	-10.63%
CN1[C@@H](c2ccccc2)[C@@H](C(=O)NCc2ccccn2)C[C@@]1(C)C(=O)O	4.83%
Cc1nc(NCCc2ccc(Cl)cc2)cc(C(=O)N2CCOCC2)n1	8.895%
O=C(NCc1cccnc1)c1ccc2nccn2c1	107.5%
COc1ccc(-c2nc(CN3CCOCS3(=O)=O)c(C)o2)cc1	1.396%
CC(=O)N1CCCN(C(=O)NCc2ccccn2)CC1	-1.258%
Cc1ccc2c(c1)OC(C)(C)CC2NC(=O)C1CCN(S(C)(=O)=O)CC1 (stereo unspecified)	-7.671%
CCc1ncnc2c1CCN(S(=O)(=O)CC)CC2	104.4%
CN(C)C(=O)CO[C@H]1CN(Cc2nccs2)[C@@H]2COC[C@H]12.O=C(O)C(F)(F)F	104.4%
CC[C@H](C)Nc1ncc(-c2ccn(C3CCN(C(C)=O)CC3)n2)cn1	95.97%
CC(C)N1CCC(c2cccc(C(=O)N(C)C)n2)CC1	126.2%
Cc1cc(CN(C)C(=O)NCc2ccnc(N(C)C)c2)no1	-11.21%
COc1ncccc1CN1Cc2nccn2CC(CN2CCCC2)C1 (stereo unspecified)	87.46%
COc1cccc(NC(=O)CC2Cn3ncnc3NC2=O)c1 (stereo unspecified)	110.1%
CNC(=O)[C@H]1C[C@@H]2CN(C(=O)Nc3ccc(F)cc3)C[C@H]1O2	-4.608%
O=C(c1scc2c1OCCO2)N1CCN(Cc2cccc(F)c2)CC1	-25.63%
OCC1(Cc2ccc(Cl)cc2)CCN(Cc2ccccc2O)CC1	-3.576%
Cc1csc2c(=O)n3c(nc12)CCN(C(=O)c1cccnc1)CC3	-6.131%

Structure (SMILES)	Percent Effect
Cc1csc(CNC(=O)NCC(O)c2ccc(F)c(F)c2)n1 (stereo unspecified)	-9.167%
CCCc1nccn1-c1ccc(C(O)CN2CCOCC2)cc1 (stereo unspecified)	-2.856%
CS(=O)(=O)NCC1CCCCN1Cc1ccccc1C#N (stereo unspecified)	1.848%
Cc1nccn1C1CCCN(C(=O)c2ccc(-n3cccn3)nc2)C1 (stereo unspecified)	122%
Cc1nc(Cn2c3c(ccc2=O)CC(N)CC3)cs1 (stereo unspecified)	90.15%
CCCN1CCN(Cc2cccc(OC)c2)[C@H]2CS(=O)(=O)C[C@H]21	-4.68%
COc1ncc(NS(=O)(=O)c2ccc(F)cc2F)cn1	7.047%
COCCCC(=O)NS(=O)(=O)c1ccc2c(c1)OCCCO2	-8.462%
O=C(NC1CC(F)(F)C1)[C@]12COC[C@H]1CN(Cc1ccccc1)C2.O=C(O)C(F)(F)F	-29.2%
CC(C)(C)CC(=O)NC(C)(C(N)=O)c1cccc(Cl)c1 (stereo unspecified)	91.43%
O=C(O)C(F)(F)F.c1ccc(Cn2cc3c(n2)C(COCC2CC2)OCC3)nc1 (stereo unspecified)	-17.74%
CN(C)c1cccc(CNC(=O)Nc2cc(C#N)ccc2Cl)n1	19.69%
CCc1nc(C2CCCN2C(=O)CCc2cccs2)no1 (stereo unspecified)	-2.964%
Cc1cc(C)n(CC2CN(Cc3noc(C)n3)CCO2)n1 (stereo unspecified)	98.99%
O=C1CCC2(CCCN(CCn3cc(Cl)cn3)C2)CN1C1CCCC1 (stereo unspecified)	113%
N#Cc1ccc(CSCCN2CCOCC2)cc1	-1.754%
CC(C)c1nn(C)c(N2CCOCC2)c1CNC(C)c1cccs1 (stereo unspecified)	1.351%
CC(=O)N1CCC(c2nnc3ccc(C(=O)NCC(C)C)cn23)C1 (stereo unspecified)	-18.5%
Cc1nn(C)c(C)c1C1CCCN1C(=O)CCc1cscn1 (stereo unspecified)	-3.183%
COc1ccc(Cl)cc1CS(=O)(=O)CC(=O)NC(C)CCC(C)C (stereo unspecified)	2.702%
CCCN(CCOC)c1nc(C)nc2sccc12	-21.15%
CC(NC(=O)COc1nc(C(C)(C)C)no1)c1ccco1 (stereo unspecified)	8.75%
COC(=O)N1CCC(Nc2cccc(F)c2C(C)=O)CC1	7.066%
O=C(c1cccnc1)N1C[C@@H]2OCC(=O)N(Cc3cccnc3)[C@@H]2C1	-21.42%
CC(C)(CNc1cn[nH]c(=O)c1Cl)c1ccc2c(c1)OCCO2	14.36%
CCN(Cc1cnc(NCc2ccccc2)nc1)C1CCS(=O)(=O)C1 (stereo unspecified)	-2.242%

Structure (SMILES)	Percent Effect
CS(=O)(=O)N1CCO[C@H]2[C@@H](Oc3ncccc3F)CC[C@@H]21.O=C(O)C(F)(F)F	100.8%
CC(Nc1ncnc2c1CCNC2)c1ccc2c(c1)CCCC2 (stereo unspecified)	-81.25%
CN1CCN(C2CCN(Cc3nc(-c4ccoc4)no3)CC2)C1=O	101.9%
CCCc1cc(NC(=O)c2cccc(N3CCCNC3=O)c2)n[nH]1	11.29%
CC(C)c1nccn1C(C)C(=O)NC1CCOCC1 (stereo unspecified)	-4.368%
COCCCNC(=O)Nc1cccc2ncccc12	3.143%
CN1CCN(Cc2cn3c(n2)CNCC3)CC1.Cl.Cl.Cl	-6.492%
Cn1nc(Cn2cccn2)c2c1CN(C1CCOC1)C2.O=C(O)C(F)(F)F (stereo unspecified)	-10.84%
COC(=O)c1cccn1C1CCN(C(=O)c2c(C)noc2C)CC1	105.8%
O=C(CO)N1CCc2onc(Cn3cccn3)c2C1	6.984%
CN1CCN(S(C)(=O)=O)c2cc(F)ccc21	-2.725%
Cc1noc(C)c1CNC(=O)N(C1CC1)C(C)c1ccco1 (stereo unspecified)	-2.539%
COc1ccc(C)cc1-n1cnnc1C1CCCN(C)C1 (stereo unspecified)	8.034%
CCCN(CCO)C(=O)C1CCC(=O)N(CCc2ccc(Cl)cc2)C1 (stereo unspecified)	-1.106%
Cc1nc(CN2CCc3ncnc(-c4ccccc4)c3CC2)cs1.O=C(O)C(F)(F)F	-8.271%
CCS(=O)(=O)CCN1CCN(C(C)c2cccnc2)CC1 (stereo unspecified)	4.9%
CCc1noc(CN2CCCC(Cn3nc(C)nc3C)C2)n1 (stereo unspecified)	134.9%
CN(C)C(=O)c1nc2c(n1C)CCN(Cc1ccccc1)C2	0.7909%
O=C1C[C@H]2CC[C@@H](CN1)N2C(=O)CCc1ccc2c(c1)OCO2	96.79%
CSc1ccc(C(=O)N2C[C@H]3CC[C@@H]2CN(Cc2cccnc2)C3)cc1	37.83%
CC(C)(C)CN1CC(COc2ccccc2)Oc2ccncc2S1(=O)=O (stereo unspecified)	80.37%
CC(C)C1CN(c2nccc(N)n2)CCC(=O)N1Cc1ccc(F)cc1 (stereo unspecified)	6.607%
CCc1cnc(N2CCN(Cc3ccno3)CC2)s1	1.528%
Cc1nc(C)c2c(n1)CCN(Cc1ccco1)CC2	-8.406%
CCN1CC(COc2ccccc2)Oc2ncccc2S1(=O)=O (stereo unspecified)	122.7%
CC(NC(=O)Nc1ccncc1)c1ccc2c(c1)CC(=O)N2 (stereo unspecified)	6.994%

Structure (SMILES)	Percent Effect
CSC(C)C(=O)N1CCC(Oc2cc(C)ccc2F)(C(=O)O)CC1 (stereo unspecified)	-19.74%
CC(=O)N1CCN(C(=O)CCc2cc(Br)cs2)CC1	-5.733%
O=C(CCN1CCOC(C(F)(F)F)C1)NCc1ccc(Cl)cc1 (stereo unspecified)	-10.12%
COc1ccc2c(c1)CCCN2C(=O)c1cccc(N(C)C)c1	-8.665%
O=C(CCc1cc(O)no1)N1CCCC(COc2ccc(F)cc2)C1 (stereo unspecified)	-11.68%
CCn1cc(-c2nn3c(C(F)(F)F)nnc3s2)cn1	71.37%
COc1cccc(-c2noc(C3CCN(Cc4cccs4)C3)n2)c1.Cl (stereo unspecified)	4.787%
CN(CCc1cnn(C)c1)C(=O)C(c1ccccc1F)N(C)C (stereo unspecified)	-8.573%
CCc1[nH]ncc1C(=O)N1CCCC(n2nc(C)nc2C)C1 (stereo unspecified)	-3.385%
Cc1cnc(C)c(N2CCN(CC3CCCO3)CC2)n1 (stereo unspecified)	94.75%
CCn1nc(CC(C)C)cc1C(=O)N1CCCOC(CN2CCCC2)C1 (stereo unspecified)	12.35%
COCCCN1CC2(CCCN(c3ncc(Cl)cc3F)C2)CCC1=O (stereo unspecified)	-2.307%
COc1ccc(-c2ccc(C(=O)NS(C)(=O)=O)c(F)c2)cc1	-4.531%
COCCN1CCCC2(CCN(c3cccc(C(F)(F)F)n3)C2)C1=O (stereo unspecified)	-1.331%
CCN(C)c1ncnc2c1CCN(C(=O)c1ccoc1C)CC2.O=C(O)C(F)(F)F	0.8996%
CCn1ccnc1CN1CCN(Cc2ccc(C#N)cc2)CC1	-17.04%
Cc1cc(C(=O)N2CCC(CCn3cccn3)CC2)c(C)o1	-7.806%
CC(C)OCCCNC(=O)CN(c1ccc(F)c(F)c1)S(C)(=O)=O	109.3%
O=C(Nc1ccc(Cl)cc1C(=O)NCCN1CCOCC1)c1ccco1	134.1%
CNc1nc(CNC(=O)Nc2ccc(OC)cc2C)cs1	10.14%
CN1CCN(C[C@H]2CC[C@@H](Cc3ccc4c(c3)OCO4)O2)CC1	5.044%
COc1ccccc1OC1CCN(C(=O)c2c[nH]c(=O)[nH]c2=O)CC1	-1.274%
Cn1cnc2c1CCN(Cc1cccc(OCC(N)=O)c1)C2	-0.9151%
